High-throughput results as filed in PubChem BioAssay.
The list is not random: actives were taken first. Their share in the collection is about 1.5%.
Measles CPE: protection of cells from measles virus; Measles virus-infected cells, CPE protection, absorbance; protection (pct of control), % at 4 µM; 1.5% of 140,000 active; AID 841; in the data active means protection mostly above about 24%, no sharp cut-off; inactive means mostly below about 26%
F-actin modifier: cytoskeleton assembly modification. HUVEC TNFa F-actin phalloidin imaging, high content. AID 836. 0.18% of 91,000 active. inhibition, % at 2 µM;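 active means inhibition above the batch mean plus 3 SD and confirmed as a hit by visual image inspection, cut at about 30% in these data, passing the limit was not always enough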
* = called active by the depositor; / = not tested or not shown.

SMILES	Measles CPE	F-actin modifier
O=c1c2ccccc2c2ccccc2c(=O)n1Cc1cccnc1	19.1	/
COc1ccc(NC(=O)c2cc3cc(OC)ccc3oc2=N)cc1	16.2	/
COc1ccccc1NS(=O)(=O)c1ccc(NN=C2CCCCC2)c([N+](=O)[O-])c1	13.2	/
O=C(CSc1nnc(COc2ccccc2)o1)c1ccccc1	25.4	9.4
CC(C)C(=O)Nc1cc(S(=O)(=O)Nc2ccc(Cl)cc2)ccc1Cl	44.6*	/
CCCCN(C)CCCNC(=O)CCn1nc(-c2ccccc2)ccc1=O	8.6	-17.3
O=C(O)CCn1c(SCc2cccc3ccccc23)nc2ccccc21	28.8*	3.4
COc1cccc(-c2nc3n(n2)C(c2ccc4c(c2)OCO4)C(C(N)=O)=C(C)N3)c1 (stereo unspecified)	35.5*	/
CC(C)C(=O)Nc1ccc(NC(=O)c2ccco2)cn1	55.0*	/
Cn1c(=O)c2c(nc(SCC(=O)NCc3ccc4c(c3)OCO4)n2Cc2ccccc2)n(C)c1=O	3.8	-9.1
Cc1ccc([N+](=O)[O-])cc1N(CC(=O)Nc1ccc(S(=O)(=O)Nc2cccc(C(F)(F)F)c2)cc1)S(C)(=O)=O	13.4	/
Cc1cccc(-n2c(SCC(=O)N3CC(=O)Nc4ccccc43)nc3ccccc3c2=O)c1C	25.1	/
CC(C)C(=O)Nc1cc(S(=O)(=O)Nc2cccc(Cl)c2)ccc1Cl	26.2	/
CCOC(=O)CCNC(=O)Nc1ccc2nc(C)n(Cc3ccc(Cl)cc3)c(=O)c2c1	38.3*	11.8
Nc1ccc(Nc2ccncc2[N+](=O)[O-])cc1	5.3	7.8
COc1ccc(C(CC(=O)c2ccc(C)cc2)C(C#N)C#N)cc1OC (stereo unspecified)	1.9	/
CCc1cc(-c2n[nH]c(=S)n2Cc2ccccc2)cs1	10.5	10.7
COc1cc(C(=O)OCC(=O)c2cc(C)n(C)c2C)cc(NC(=O)c2ccco2)c1OC	53.0*	16.9
CN(C)c1cccc2c(C=C(C#N)C#N)ccc(N(C)C)c12	5.7	/
Cc1cc(NC(=O)CSc2nc3sc4c(c3c(=O)n2C)CCCC4)no1	33.1*	-5.8
CCCCn1nnnc1SCC(=O)Nc1sc2c(c1C#N)CCCC2	17.4	9.9
Cc1ccc2c3c([nH]c2c1C)-c1nonc1CC3	43.2*	18.9
COC(=O)CNC(=O)Cn1ccc2ccccc2c1=O	5.7	49.1
Cc1n[nH]c(=O)nc1NCc1ccc(Cl)cc1	36.3*	-5.7
Cc1ccc(NC(=O)/C=C\C(=O)NCC(=O)O)cc1C	8.8	/
SMILES	Measles CPE	F-actin modifier
CCCCC1C2=C(CC(C)(C)CC2=O)OC2=C1C(=O)CC(C)(C)C2	6.8	/
CC(=O)c1c(C(C)=O)c(C)n(NC(=O)c2cccnc2)c1C	9.2	-3.4
Cc1[nH]nc(Sc2ccccn2)c1[N+](=O)[O-]	18.8	/
COc1cc2cc(CN(Cc3cccs3)C(=S)Nc3cccc(C)c3)c(=O)[nH]c2cc1OC	11.2	/
Cc1ccc(S(=O)(=O)NCCNC(=O)N2CCOCC2)cc1	3.5	-3.6
CNC(=O)NC(=O)COC(=O)c1ccc(-n2c(C)ccc2C)cc1	4.9	/
NC(=O)CC[C@@H]1NC(=O)[C@H](Cc2ccc(O)cc2)NC(=O)c2cc([N+](=O)[O-])cc(F)c2OCC[C@@H](C(N)=O)NC1=O	31.3*	/
COc1cc(OC)cc(C(=O)N[C@H](C(=O)OCC(=O)c2ccc3c(c2)NC(=O)CO3)C(C)C)c1	31.9*	4.5
O=C(Nc1ccc2c(c1)OCCO2)c1ccc(Cl)c([N+](=O)[O-])c1	20.2*	/
CC(C)[C@H](NC(=O)c1ccccc1)C(=O)OCC(=O)c1ccc2c(c1)NC(=O)CO2	19.5	8.5
COC(=O)c1c(-c2ccc(C(C)(C)C)cc2)csc1NC(=O)C1C2CCC(O2)C1C(=O)O (stereo unspecified)	10.5	/
CC(C)Oc1ccc(C(=O)Nc2ccc(C(F)(F)F)n(C)c2=O)cc1	6.7	/
CCN(CC)C1=CC2=CC(=C(C#N)C#N)CCC2CC1 (stereo unspecified)	38.9*	/
CC(Sc1nc(C(C)(C)C)cc(-c2ccccc2)c1C#N)C(=O)Nc1ccccc1 (stereo unspecified)	16.6	/
Cn1cc(S(=O)(=O)Nc2ccc(Br)cc2F)c(=O)n(C)c1=O	60.9*	1.9
O=C(CN1CCOCC1)Nc1ccccc1Sc1ccc(Cl)cc1	6.2	/
CCN(C(=O)Nc1ccccc1)c1ccccc1	14.0	/
C/C(=N/NC(=O)CCCOc1ccc(Cl)cc1Cl)c1ccc(C)o1	6.5	/
O=C1CC(N2CCCCC2)C(=O)N1c1ccccc1 (stereo unspecified)	23.3	9.8
O=C(N/N=C/c1ccccc1)c1ccc(N2CCOCC2)c([N+](=O)[O-])c1	20.2*	/
O=C(O)c1ccccc1SCC(=O)N1CCCCC1	39.7*	19.8
COc1cc2cc(CN(Cc3cccs3)C(=S)Nc3ccc(C)cc3)c(=O)[nH]c2cc1OC	30.4*	/
c1ccc(COc2ccc(OCCCn3cncn3)cc2)cc1	29.8*	3.6
CC[N+](C)(CC)CC(O)COCC1COc2ccccc2O1 (stereo unspecified)	29.8	/
CCn1c(=O)c2ccccc2n2c(SCC(=O)NCc3cccs3)nnc12	14.8	-2.3
SMILES	Measles CPE	F-actin modifier
CCCOC(=O)CSc1nnc(-c2ccc(Cl)cc2Cl)o1	2.8	24.1
Cc1cccc2c3nc4ccccc4nc3n(CCCN3C(=O)c4ccccc4C3=O)c12	7.8	/
CCCCN(C)C1=CC2=CC(=C(C#N)C#N)CCC2CC1 (stereo unspecified)	34.5	/
COCCNC(=O)C(c1cccs1)N(Cc1cccs1)C(=O)Cn1nnc2ccccc21 (stereo unspecified)	6.4	32.3*
COc1ccc(-c2nn(CCC(=O)O)cc2/C=C/C(=O)O)cc1[N+](=O)[O-]	14.7	/
COc1cc(S(=O)(=O)NCCN2CCOCC2)c(OC)cc1Cl	12.6	1.6
CCOC(=O)C1=C(Nc2ccccc2)CC(C)(O)C(C(=O)OCC)C1c1ccc(Cl)cc1 (stereo unspecified)	2.1	/
CCOc1ccc(N/C=C\C(=O)c2ccc3c(c2)OCO3)cc1	41.9*	11.9
O=C(Nc1ccc2nc(-c3ccccc3)[nH]c2c1)c1ccco1	10.3	11.9
CCCC(=O)Nc1ccc(NC(=O)c2cccs2)cn1	3.2	3.1
CN(C)c1cccc(C(=O)OCC(=O)Nc2nccs2)c1	3.8	/
CCOC(=O)NC(NCc1ccccc1)(C(F)(F)F)C(F)(F)F	43.7*	/
CCOC(=O)/C(C)=C1\NC(C)(C)Cc2ccccc21	4.7	/
O=C(NC(=S)NCCN1CCOCC1)c1ccc(Cl)cc1	17.9	/
NC(=O)c1sc2nc3c(c(-c4cccnc4)c2c1N)CCC3	-1.9	14.1
Cc1oc(-c2ccccc2F)nc1CN1CCC(C(=O)NCCC2=CCCCC2)CC1	23.9*	-14.4
COC(=O)c1c(-c2ccc(C)cc2)csc1NC(=O)C1CC=CCC1C(=O)O (stereo unspecified)	47.2*	/
O=C(Nc1ccc(C(O)(C(F)(F)F)C(F)(F)F)cc1)c1ccc(Cl)c([N+](=O)[O-])c1	1.2	/
CN(C)/C=C1/C=C(c2ccccc2)OC1=O	5.0	-5.3
O=C(NCc1ccc(F)cc1)C(=O)Nc1nc(C23CC4CC(CC(C4)C2)C3)cs1	3.8	/
CCc1nc2c(cnn2-c2ccc(Cl)cc2)c(=O)n1-c1ccc(OC)cc1	55.6*	-13.6
N#CC(CO)(Cc1ccc(OC(F)F)cc1)c1nc2ccccc2[nH]1 (stereo unspecified)	2.1	/
Cc1cc(N2CCN(c3ccccc3Cl)CC2)n2cc(-c3ccccc3)nc2n1	30.2*	0.5
COc1ccc(NC(=O)C(=O)NCCN2CCN(C(=O)c3cccs3)CC2)cc1	4.1	-4.2
